# Results as given in paper PMC4336329 (PLoS ONE, 2015).
# The whole screen tested about 310,000 compounds, of which about 2,200 (0.71%) showed an effect of 50% or more. The effect is printed as a negative number. The sample holds strong results, similar compounds and a random draw of the others, so the mix is not that of the screen.
# Target: human ether-à-go-go-related gene (hERG) potassium channel (human, UniProt Q12809)
# Assay: primary screen, population patch clamp on CHO cells stably expressing hERG; higher = less effect of the substance
# human ether-à-go-go-related gene (hERG) potassium channel, sequence (Q12809 whole entry, looked up): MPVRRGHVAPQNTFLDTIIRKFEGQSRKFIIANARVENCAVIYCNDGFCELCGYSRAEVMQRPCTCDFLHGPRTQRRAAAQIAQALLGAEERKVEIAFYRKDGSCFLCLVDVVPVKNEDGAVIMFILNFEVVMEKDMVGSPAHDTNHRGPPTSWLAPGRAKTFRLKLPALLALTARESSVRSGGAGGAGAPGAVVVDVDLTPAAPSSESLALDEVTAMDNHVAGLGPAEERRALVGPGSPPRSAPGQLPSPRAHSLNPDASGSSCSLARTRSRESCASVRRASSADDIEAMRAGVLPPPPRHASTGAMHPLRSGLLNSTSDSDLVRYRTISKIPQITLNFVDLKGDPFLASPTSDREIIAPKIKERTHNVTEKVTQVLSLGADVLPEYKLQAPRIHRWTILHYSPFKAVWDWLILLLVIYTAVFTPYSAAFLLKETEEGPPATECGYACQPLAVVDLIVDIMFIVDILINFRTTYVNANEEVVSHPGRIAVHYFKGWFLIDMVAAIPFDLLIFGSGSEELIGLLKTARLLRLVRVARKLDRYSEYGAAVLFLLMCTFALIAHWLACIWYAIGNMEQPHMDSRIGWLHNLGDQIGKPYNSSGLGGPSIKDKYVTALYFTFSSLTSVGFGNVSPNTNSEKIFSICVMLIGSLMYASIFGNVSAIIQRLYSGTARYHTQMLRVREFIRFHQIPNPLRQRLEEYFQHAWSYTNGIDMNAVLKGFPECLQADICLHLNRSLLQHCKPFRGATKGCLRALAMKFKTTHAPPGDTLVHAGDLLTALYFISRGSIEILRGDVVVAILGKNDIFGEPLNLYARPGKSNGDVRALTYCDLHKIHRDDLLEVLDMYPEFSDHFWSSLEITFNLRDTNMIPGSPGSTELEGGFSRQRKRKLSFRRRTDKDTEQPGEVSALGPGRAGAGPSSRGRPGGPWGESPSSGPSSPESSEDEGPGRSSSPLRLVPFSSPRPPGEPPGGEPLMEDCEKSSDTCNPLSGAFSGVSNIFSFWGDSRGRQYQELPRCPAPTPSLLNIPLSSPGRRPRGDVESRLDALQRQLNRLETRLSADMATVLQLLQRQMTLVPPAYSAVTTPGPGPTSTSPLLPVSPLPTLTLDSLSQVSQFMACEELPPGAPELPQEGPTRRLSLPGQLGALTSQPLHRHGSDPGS
row,SMILES,"hERG current change (%, negative = inhibition) at 1uM [%]"
1,CCOCCCNC(=S)Nc1ccc2nc(N3CCN(CC)CC3)cc(C)c2c1,10.7
2,CN(C)S(=O)(=O)c1ccc(C(=O)NCc2ccccn2)cc1,14.5
3,Cc1cccc(NC(=O)c2cc3c(=O)n4ccccc4nc3s2)c1,11.5
4,O=C(NCCc1ccc(F)cc1)c1cc([N+](=O)[O-])ccc1N1CCOCC1,-98.2
5,CCCCCCCCCCCCCCCC[N+](C)(C)CCN(Cc1ccc(OC)cc1)c1ncccn1.[Br-],-61.5
6,CCC(=O)N(CC)c1nc(-c2cc(OC)ccc2OC)cs1,12.9
7,Cn1nc(C(F)(F)F)c2cc(C(=O)N3CCOCC3)sc21,5.87
8,O=C(/C=C/c1ccccc1O)c1ccc(Cl)cc1,9.95
9,COc1ccc(C2NC(=O)c3ccccc3O2)cc1OC (stereo not shown),8.88
10,CC[C@@]12C(=O)N(c3cccc(Br)c3)C(=O)N1[C@H](c1ccc(Cl)cc1)[C@@H]1C(=O)N(C3CCCCC3)C(=O)[C@@H]12,6.83
11,COc1ccc(N2CCN(CCCNC(=O)c3ccc(CS(=O)(=O)c4ccc(OC)cc4)o3)CC2)cc1,-43.1
12,Cc1ccc(-n2[nH]c(C)c(/C=N/Nc3ccc([N+](=O)[O-])cc3[N+](=O)[O-])c2=O)cc1C,9.38
13,O=S(=O)(NCCc1ccncc1)c1cc(Br)ccc1F,2.96
14,CCOc1ccc(C(=O)Nc2ccccc2N2CCN(C(=O)c3ccccc3)CC2)cc1[N+](=O)[O-],-84
15,CC(=O)c1ccc(S(=O)(=O)N2CCN(c3ccccc3F)CC2)cc1,8.26
16,O=C(/C=C/c1ccccc1)C1=C(O)C(=O)N(CCO)C1c1ccccc1[N+](=O)[O-] (stereo not shown),11.9
17,COc1ccc(NC(=O)Nc2nnc(-c3ccco3)s2)cc1,12.3
18,Cc1cc(C(=O)CN2CCN(CC(=O)Nc3cccc(F)c3)CC2)c(C)n1C1CC1,-7.82
19,O=C(NCc1ccco1)c1cccc(NS(=O)(=O)c2ccccc2F)c1,6.58
20,O=C(CSc1ccc2nnc(-c3ccccn3)n2n1)NCc1ccc2c(c1)OCO2,-65.8
21,Cc1ccc(S(=O)(=O)N2CCN(S(=O)(=O)c3ccc(C)cc3)C2c2ccccc2)cc1,3.23
22,COc1ccc(Cl)cc1Nc1nc(-c2sc(NC(=O)CC(C)C)nc2C)cs1,11.1
